Screening results from PubChem.
Shown are actives, neighbours in structure and some others; about 1.1% of the full set was active somewhere.
NCOA2 inhibitor – human SRC2 (NCOA2) inhibition. HEK293 GAL4-SRC2 luciferase reporter, luminescence. inhibition, % at 9 µM. hit rate 0.17% among 370,000. AID 651957;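 active = inhibition above the mean inhibition of all tested compounds plus 3 SD, set per campaign, cut at about 52% in these data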;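 also: 0% = DMSO treated cells and 100% = cells given Gossypol at 36 µM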
NCOA3 inh – human NCOA3 inhibition; Q9Y6Q9; hit rate 0.17% among 360,000; inhibition, % at 3.6 µM; HEK293 GAL4-SRC3 luciferase reporter, luminescence;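 active = inhibition above a per-campaign cutoff, the mean of all compounds plus 3 SD, cut at about 60% in these data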;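 also: 0% = DMSO-treated cells and 100% = gossypol-treated cells at 36 µM; higher means less SRC3-driven luciferase light from the GAL4 reporter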
NR2F2 inh – blocks human COUP-TFII nuclear receptor. P24468. HEK293T NGFI-A luciferase reporter, luminescence. inhibition, % at 8.6 µM. hit rate 0.7% among 370,000;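 active = inhibition above a per-plate cutoff, mean inhibition of test wells between control levels plus 3 SD, cut at about 38% in these data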;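 also: cells cotransfected with COUP-TFII expression vector driving the NGFI-A reporter; 0% = median of COUP-TF2 test wells and 100% = reporter-only cells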
Target sequence (P24468 whole entry, looked up): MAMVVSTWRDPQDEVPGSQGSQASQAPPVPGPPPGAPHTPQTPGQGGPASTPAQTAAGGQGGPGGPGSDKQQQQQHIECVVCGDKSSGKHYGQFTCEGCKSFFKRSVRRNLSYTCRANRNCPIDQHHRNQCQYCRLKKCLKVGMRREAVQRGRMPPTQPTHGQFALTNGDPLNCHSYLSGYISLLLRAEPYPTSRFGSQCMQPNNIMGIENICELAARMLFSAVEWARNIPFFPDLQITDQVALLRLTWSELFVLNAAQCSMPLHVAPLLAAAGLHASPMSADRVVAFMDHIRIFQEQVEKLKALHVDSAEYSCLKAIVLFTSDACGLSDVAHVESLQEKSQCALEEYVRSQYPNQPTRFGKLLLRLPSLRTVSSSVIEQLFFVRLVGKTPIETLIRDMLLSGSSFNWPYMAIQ
GalR3 antagonist – human GalR3 antagonism; AID 651719; HEK293 GalR3-CNG cAMP membrane potential fluorescence; galR3 body fused to GalR1 C-terminus; inhibition, % at 3 µM; hit rate 0.44% among 360,000; O60755;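 active = inhibition above the screen-wide average plus 3 SD, cut at about 13% in these data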;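 also: forskolin and galanin both at EC90 stimulate the cells; cAMP rise reported by CNG channel membrane potential dye signal; 0% = forskolin plus galanin with DMSO and 100% = forskolin alone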
Target sequence (O60755 1-299 limits assumed): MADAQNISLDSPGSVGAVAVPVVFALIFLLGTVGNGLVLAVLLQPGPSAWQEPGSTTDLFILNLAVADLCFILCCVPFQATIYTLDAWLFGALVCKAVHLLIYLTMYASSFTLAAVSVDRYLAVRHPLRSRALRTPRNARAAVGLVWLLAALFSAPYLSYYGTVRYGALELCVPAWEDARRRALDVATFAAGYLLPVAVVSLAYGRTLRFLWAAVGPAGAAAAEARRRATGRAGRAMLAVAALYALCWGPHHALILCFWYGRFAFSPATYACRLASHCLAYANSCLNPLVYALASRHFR
LRH-1 inv ag – suppresses constitutive activity of human LRH-1; O00482; HEK293T StAR-luciferase reporter, LRH-1 transfected, 24 h; inhibition, % at 3.6 µM; hit rate 0.13% among 360,000;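 active = inhibition above the mean inhibition of all tested compounds plus 3 SD, cut at about 73% in these data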;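 also: 0% = DMSO wells and 100% = reporter-only cells lacking LRH-1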
NCOA1 inh – human NCOA1 inhibition; Q15788; HEK293 GAL4-SRC1 luciferase reporter, luminescence; inhibition, % at 3.6 µM; hit rate 0.12% among 360,000;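 active = inhibition above the campaign mean plus 3 SD, with each screening campaign given its own cutoff, cut at about 60% in these data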;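 also: 0% = DMSO treated cells and 100% = gossypol at 36 µM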
VP16 Luc counter – counter-screen for COUP-TFII antagonists: inhibitors of VP16. inhibition, % at 8.5 µM. AID 687007. HEK293 Gal4-VP16 luciferase reporter, luminescence. hit rate 25% among 2,500. shares compounds with NR2F2 inh; in the data active = inhibition above about 13%
NR2F2 inh conf – COUP-TFII (NR2F2) inhibition, confirmation assay. HEK293 NGFI-A luciferase reporter, luminescence. inhibition, % at 8.5 µM. shares compounds with NR2F2 inh. hit rate 45% among 2,500;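 active = mean inhibition over three repeats above a set limit taken from the earlier primary screen, cut at about 38% in these data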;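 also: 100% = cells given the luciferase reporter alone without the COUP-TF2 vector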
Starred values were filed as active, the others as inactive; / = not tested or not shown.

SMILES	NCOA2 inhibitor	NCOA3 inh	NR2F2 inh	GalR3 antagonist	LRH-1 inv ag	NCOA1 inh	VP16 Luc counter	NR2F2 inh conf
CC(=O)OC1CC2C(C)(C)C(=O)C=CC2(C)C2CCC3(C)C(c4ccoc4)OC(=O)C4OC43C12C (stereo not drawn)	38.7	49.3	9.3	-7.2	22.6	34.2	/	/
Cc1cc(C(=O)COC(=O)C2=COCCO2)c(C)n1-c1ccccc1	39.4	52.3	65.2*	-4.5	54.5	53.5	15.5*	73.9*
CCN(c1ccccc1)S(=O)(=O)c1ccc(C(=O)Nc2cccc(NC(C)=O)c2)cc1	1.2	14.6	6.7	-9.1	-7.8	-14.3	/	/
Cc1ccc(S(=O)(=O)NCc2ccc(C(=O)N3CCN(c4ccc([N+](=O)[O-])cc4)CC3)cc2)cc1	9.2	44.1	54.7*	-1.2	32.3	17.0	6.8	66.1*
CCCn1c(NC(=O)c2cccc(S(=O)(=O)N3CCCC3)c2)nc2ccccc21	20.8	39.0	44.6*	-5.8	14.1	10.3	-6.3	27.5
Cc1ccc(-c2nc(CS(=O)CC(=O)NCCCN3CCN(Cc4ccccc4)CC3)c(C)o2)cc1 (stereo not drawn)	-16.1	46.6	41.1*	-11.3	18.6	8.5	-6.1	20.9
COc1ccc2[nH]c(=O)c3c(c2c1)OC(C)(C)C=C3	63.3*	44.4	43.7*	-6.0	20.1	47.1	0.4	25.4
CCN(CC)c1ccc(/C=C/c2ccc3ccc(OC)cc3[n+]2CC)cc1	-18.5	51.0	51.4*	-10.3	73.7*	45.6	20.2*	66.8*
CC(Sc1nc2ccccc2c(=O)n1CC1CCCO1)C(=O)N(C)Cc1ccccc1 (stereo not drawn)	-13.4	0.1	-5.5	-4.6	5.2	-15.5	/	/
COC(=O)[C@]12C[C@H](CC(=O)N3CCN(C(=O)c4ccco4)CC3)C(=O)N(Cc3ccccc3)C1=C[C@H](C1CCCC1)O[C@@H]2C	26.1	/	13.8	-1.8	/	/	/	/
NC(=O)c1sc2nc3c(c(-c4cccnc4)c2c1N)CCC3	-7.5	19.0	-2.4	-7.2	-1.3	10.3	/	/
CNC[C@@H]1Oc2ccc(NC(=O)Nc3ccccc3)cc2C(=O)N([C@@H](C)CO)C[C@H]1C	-31.3	-18.7	-16.7	-4.4	13.5	-26.7	/	/
OCCN(CCO)CC(O)COc1ccc(C23CC4CC(CC(C4)C2)C3)cc1 (stereo not drawn)	73.5*	55.2	87.1*	-5.2	39.8	41.7	62.5*	72.2*
O=C(OCCC12CC3CC(CC(C3)C1)C2)c1ccc(NCc2cc(O)ccc2O)cc1	94.0*	74.1*	89.8*	-1.8	51.6	55.9	78.2*	101.0*
O=C(NCc1ccccc1)O[C@H]1CC[C@@]23CCCN2C(=O)CCC[C@H]3C1	/	/	10.8	/	/	/	/	/
COc1cc(OC)cc(C(=O)NCC(=O)NCCN2C(=O)S/C(=C\c3ccccc3Cl)C2=O)c1	12.2	-9.7	-25.2	-4.8	-14.2	-14.0	/	/
Clc1cccc(CNc2nc(-c3ccccn3)nnc2-c2ccccc2)c1	/	/	38.4*	/	/	/	0.5	-33.8
O=C1C(=C(c2ccccc2)N2CCOCC2)Cc2ccccc21	-145.4	8.5	38.8*	-3.9	14.1	-8.7	39.8*	14.3
O=C(Cc1ccccc1)Nc1scc(-c2ccccc2)c1C(=O)N1CCOCC1	/	23.1	/	/	-8.8	1.9	/	/
CC(C)(C)C(=O)Nc1ccc(-c2cc3cc(Cl)ccc3o2)cc1	44.9	43.8	53.3*	-1.5	17.5	17.6	-153.5	-21.6
C=C1C(=O)O[C@H]2C[C@H]1[C@@H](OC(C)=O)C/C(C)=C/CC/C(C)=C\CC[C@]2(C)O	43.6	71.8*	40.3*	-1.4	40.6	33.2	32.0*	38.3*
CC(C)Cn1c(N)c(C(=O)CSc2ccccc2)c(=O)n(C)c1=O	8.2	13.1	-1.5	0.5	-15.6	-0.4	/	/
CCOC(=O)c1cnc(-n2nc(C)cc2C)nc1Nc1ccc(OC)cc1	-0.6	1.1	-9.0	-3.7	20.3	9.6	/	/
NC(=O)c1cc([N+](=O)[O-])ccc1NCc1ccc(N)cc1	73.0*	44.5	52.2*	-0.1	-0.9	40.6	64.2*	49.6*
COC(=O)Oc1ccc(/C=N/NC(=O)CN(c2ccccc2Br)S(C)(=O)=O)cc1OC	15.5	15.5	-12.4	11.1	-4.8	2.4	/	/
SMILES	NCOA2 inhibitor	NCOA3 inh	NR2F2 inh	GalR3 antagonist	LRH-1 inv ag	NCOA1 inh	VP16 Luc counter	NR2F2 inh conf
COC(=O)[C@]1(C)CCC[C@@]2(C)C3CC[C@]4(OC(C)=O)C[C@@]3(CCC21)CC4=O (stereo partly drawn)	18.0	9.0	13.9	-4.3	8.5	-11.6	/	/
COc1ccc(N2CCN(C(=S)Nc3ccccc3)CC2)cc1	6.5	0.1	10.6	-9.7	-8.3	-18.8	/	/
CCCNC(=O)c1ccc(N2CCC3(CC2)CC(c2cccc(Br)c2)=NO3)c([N+](=O)[O-])c1	35.4	19.2	54.0*	-9.8	11.7	8.1	1.3	27.7
CNc1nc(-c2ccccn2)nnc1-c1ccccc1	-22.3	4.5	4.3	-0.2	-10.1	-12.5	/	/
O=C(c1ccccc1)c1c2c(cc3sc4ccccc4[n+]13)-c1cccc3cccc-2c13	6.3	56.0	48.6*	-4.4	72.1	30.1	9.8	57.3*
CCCn1c(NC(=O)c2ccc(Cl)c(S(=O)(=O)N3CCCC3)c2)nc2ccccc21	20.9	-8.8	43.7*	-2.2	-1.1	-33.1	-7.5	15.5
CN(C)CCC(=O)N1C/C(=C/c2ccccc2)C(=O)/C(=C\c2ccccc2)C1	64.1*	-6.4	79.1*	2.4	80.8*	-58.4	80.5*	87.4*
COc1ccc(Cl)c(Cn2c(NCc3ccco3)nc3c2c(=O)n(C)c(=O)n3C)c1	-22.8	-1.3	-2.9	7.7	-8.5	1.2	/	/
CC1CCN(C(=O)c2cccc(S(=O)(=O)N3CCN(c4ccccc4)CC3)c2)CC1	-11.8	0.9	8.8	-0.7	13.2	-4.6	/	/
CCOC(=O)c1cc2c(=Cc3ccc(N(C)C)cc3)c3ccccc3n2[n+]1C	-25.3	51.7	58.4*	-1.3	73.3*	42.6	21.4*	48.6*
COc1ccc(S(=O)(=O)N2CCCCC2c2cc(C(=O)NCc3ccccc3)no2)cc1 (stereo not drawn)	-13.8	-4.2	7.2	-6.1	-21.7	2.5	/	/
CC(C)CNc1ncnc2c1ncn2[C@H]1CN(Cc2ccc(-c3ccccc3)cc2)C[C@@H](CO)O1	-3.4	6.6	61.0*	-6.6	11.8	18.0	5.5	43.1*
CS(=O)(=O)N1CCc2cc(-c3csc(NC(=O)Cc4cccs4)n3)ccc21	-8.3	30.5	66.4*	-7.8	43.5	11.5	-4.0	35.0
C=CCSc1nc2ccccc2n1C(=O)/C=C/c1ccc(OC)c(OC)c1	-3.2	-2.1	-13.8	-7.2	7.2	-14.4	/	/
O=C(Nc1ccc(F)c(F)c1)c1ccc(F)c(S(=O)(=O)N2CCC3(CC2)OCCO3)c1	1.7	15.5	39.3*	-8.9	5.5	12.9	-3.8	17.7
O=C(Nc1ccc(N2CCN(C(=O)c3ccco3)CC2)c(Cl)c1)c1cc2ccccc2o1	44.9	31.7	63.5*	-0.1	14.2	35.9	5.2	51.2*
